The target of this assay is Pyruvate kinase PKM (Homo sapiens) (UniProt P14618). Briefly: Confirmation Concentration-Response Assay for Activators of Human Muscle isoform 2 Pyruvate Kinase: for Probe SAR. Type of assay: functional.

Only a part of the results of these assays is listed, not drawn at random.

Chain of Pyruvate kinase PKM (Homo sapiens) (P14618 2-531 limits assumed): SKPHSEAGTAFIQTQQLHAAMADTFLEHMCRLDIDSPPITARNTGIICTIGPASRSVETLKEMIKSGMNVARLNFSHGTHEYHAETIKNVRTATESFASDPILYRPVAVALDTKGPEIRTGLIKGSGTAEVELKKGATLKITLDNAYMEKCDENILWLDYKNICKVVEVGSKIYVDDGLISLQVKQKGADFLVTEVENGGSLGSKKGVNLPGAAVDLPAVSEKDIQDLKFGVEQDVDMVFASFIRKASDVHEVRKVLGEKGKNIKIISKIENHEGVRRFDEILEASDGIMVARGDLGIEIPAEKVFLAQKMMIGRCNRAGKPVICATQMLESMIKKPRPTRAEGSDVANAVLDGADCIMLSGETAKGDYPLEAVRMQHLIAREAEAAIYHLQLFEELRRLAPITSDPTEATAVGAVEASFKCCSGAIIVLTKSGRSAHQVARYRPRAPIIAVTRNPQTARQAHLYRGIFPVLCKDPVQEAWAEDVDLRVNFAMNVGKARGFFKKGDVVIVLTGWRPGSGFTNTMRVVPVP

As to `C[N+](C)(C)c1cccc(S(=O)(=O)N2CCCN(S(=O)(=O)c3ccc4c(c3)OCCO4)CC2)c1`, the Potency was 16.3 µM (active).

The record behind these values is ChEMBL document CHEMBL1201862, “PubChem BioAssay data set” (2004).
